# Rango-impB inh – Rango-importin beta binding inhibition; Potency, µM (highest dose often 92.2 µM), without a hit: top-dose inhibition of complex formation; 340,000 compounds, 0.031% hits; Rango CFP/YFP FRET sensor + importin beta, 45 min; Q14974; calls by dose curve;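 also: 0% = DMSO wells and 100% = buffer wells lacking importin beta; nearly all actives have a fitted effect of over 15% in size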
#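 FRET biosensor (snurportin 1 IBB flanked by EYFP and cerulean), 50 nM, with compound 5 min, then 0.125 microM importin beta in PBS, 1 mM DTT, 0.02% Tween-20, 0.1% BSA. CFP/YFP ratio read after 45 min at room temperature; pre-read flags interference.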
# Abeta rescue – compounds reversing amyloid beta toxicity in yeast. AID 1347071. 410,000 compounds, 0.063% hits. yeast expressing A-beta42, growth rescue, OD600, 48 h; response scale: 0% DMSO, 100% iron-clioquinol control. Potency, µM (highest dose often 46.1 µM), actives largely listed as activators; also: nearly all actives have a fitted effect of over 55% in size
#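 Yeast A-beta toxicity model in growth medium with pinned compounds, 48 h at 30 C; growth read as absorbance at 600 nm. Normalized to FeCl3/clioquinol equimolar mix (positive) and DMSO (negative).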
# S-ASM inh – blocks human secretory acid sphingomyelinase. 340,000 compounds, 0.006% hits. placental ASM, HMU-PC fluorogenic substrate, 60 min. P17405. Potency, µM (titrated, usually from 57.5 µM), inactives show at the top dose activity change, negative = inhibition, most hits filed as inhibitors
#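 HMU-PC0 cleavage (9 uM final) by human placental ASM, 60 min at 37 °C following 10 min compound exposure at RT; stopped at pH 10, fluorescence Ex 386/Em 447 nm.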
# TDP-43 yeast inh – rescues yeast growth from TDP-43 toxicity. AID 652104. 410,000 compounds, 1.8% hits. TDP-43 expressing yeast growth rescue, BacTiter-Glo, 24 h. Potency, µM (doses to about 46.1 µM), for the others: at the top dose growth rescue (activation), actives largely listed as activators; also: % of control where 0% means no effect; nearly all actives have a fitted effect of over 50% in size
#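 Growth rescue of TDP-43-toxic yeast measured as ATP luminescence (BacTiter-Glo). Cells grown to mid-log in raffinose, induced in galactose at OD600=0.02, exposed to compound 24 hr at 30 deg C.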
# Rango dissoc inh – inhibition of RanGTP-driven Rango-importin beta dissociation; O95149+P62826; Biochemical FRET Rango-importin beta, RanGTP-induced dissociation; Potency, µM (titrated, usually from 46.1 µM), without a hit: at the top dose activity change, negative = inhibition; 340,000 compounds, 0.071% hits; calls by dose curve; also: % of control where 0% means no effect; nearly all actives have a fitted effect of over 45% in size
#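 Rango FRET biosensor (snurportin-1 IBB flanked by N-terminal EYFP and C-terminal CFP10) at 0.1 uM, with 0.25 uM importin beta in PBS, 1mM DTT, 0.02% Tween-20, 0.1% BSA. 0.6 uM Ran, 2mM GTP and 0.2 uM RCC1 were then added for 45 min at room temperature. Inhibition read as loss of FRET rise.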
# aSyn rescue – rescues yeast growth from alpha-synuclein toxicity. Yeast expressing alpha-synuclein, growth rescue, BacTiter-Glo, 24 h. Potency, µM (series often up to 46.1 µM), without a hit: top-dose growth rescue (activation), usual class: activators. 370,000 compounds, 0.14% hits; also: % of control where 0% means no effect; nearly all actives have a fitted effect of over 65% in size
#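 Rescue of yeast growth: cells expressing toxic alpha-synuclein, induced in galactose at OD600 0.02, incubated with compound 24 h at 30 C. ATP luminescence quantified growth; inhibitors of toxicity appear as activators.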
# Numbers without * were called inactive; i = inactive; ? = inconclusive; / = not tested or not shown; ! = not confirmed by another sample; [ ] = dose if it differs, or a comment. Compounds with a hit are over-represented: about 2% of the library has one in this group of screens. Unless noted, calls follow the shape of the dose curve; as a rule, active = well fitted curve in the direction sought with a large enough effect; inconclusive = small, poorly fitted or top-dose-only effect, or another doubt; inactive = no such curve, though single readings can be large; an effect the other way counts as inactive or inconclusive. Potency is read from the fitted curve at half-maximal effect.
SMILES,Rango-impB inh,Abeta rescue,S-ASM inh,TDP-43 yeast inh,Rango dissoc inh,aSyn rescue
COc1cc2nc(N3CCN(C)CC3)nc(NC3CCN(Cc4ccccc4)CC3)c2cc1OC,/,/,/,/,/,-5%
COc1ccccc1CNC(=O)CCC1N=C2c3ccccc3N=C(SCc3ccc(Cl)cc3)N2C1=O (stereo not given),/,i,/,22%,/,/
CC1(C)CC(=O)c2cc(C(=O)Nc3cccc4ccccc34)c(=O)[nH]c2C1,/,/,/,/,/,1%
CN(Cc1ccccc1)c1c([N+](=O)[O-])c(=O)n(C)c2ccccc12,0%,i,-18%,16µM*,12%,?
C=CS(=O)(=O)c1c2cc(OC)ccc2nc2ccc(OC)cc12,?,i,239%,3.5µM*,?,-42%
CC1CCCCN1c1cc2c(cc1F)c(=O)c(S(=O)(=O)c1ccccc1)cn2Cc1ccccc1 (stereo not given),/,i,/,19%,/,/
O=C(NC(=S)Nc1ccc(N2CCOCC2)cc1)c1ccccc1,1%,i,-1%,-11%,12%,-2%
CCOC(=O)C1CCCN(C(=O)c2ccc(C)c(NC(=O)c3nsc4ccccc34)c2)C1 (stereo not given),/,i,/,?,/,/
S=C(NC1CC1)SCc1ccco1,0%,i,2%,28µM*,-7%,7%
COc1ccccc1NCc1nnc2n1CCCCC2,/,i,/,7%,/,/
COCc1c(C(=O)N2CCN(Cc3nc4ccccc4s3)CC2)oc2ccccc12,-3%,i,-2%,20%,13%,2%
CCN(C(=O)COC(=O)c1c2c(nc3ccccc13)/C(=C/c1ccccc1)CC(C)C2)C1CCS(=O)(=O)C1 (stereo not given),-1%,i,192%,14µM*,-5%,13%
COc1cccc(C(=O)Nc2nnc(-c3cccs3)o2)c1,2%,?,-4%,0%,1%,7%
CCOc1cc(CN2CCN(S(=O)(=O)c3ccc(C)cc3)CC2)ccc1OC,/,i,/,16%,/,/
CCOc1ccc(NS(=O)(=O)c2ccc3[nH]c4c(c3c2)CCCCC4)cc1,/,i,/,18µM*,/,/
Clc1ccc(-c2n[nH]c3c2CCC3)cc1Cl,-5%,i,?,20µM*,3%,-8%
CCCCN=C1NN=C(c2ccc(C)c(C)c2)CS1,-2%,i,0%,14µM*,0%,-3%
O=C(CN1CCCN(Cc2ccccc2F)S1(=O)=O)Nc1ccc(F)c(Cl)c1,/,?,/,11µM*,/,/
CCNc1ccc(/C=C2\C=Cc3ccccc32)cc1,/,/,/,/,/,10%
Cc1ccc(Cc2c(C)nc3nc(SCC(=O)NC4CCC(C)CC4)nn3c2C)cc1 (stereo not given),/,i,/,6%,/,/
Cc1ccc(C2=NC(C)(C)N=C2SCC(=O)Nc2ccc(Cl)cc2)cc1,-5%,i,-11%,35µM*,-17%,-9%
Cc1cccc(-c2nc(CCNC(=O)c3ccc(Br)o3)cs2)c1,/,i,/,16µM*,/,/
Cc1ccc(C(=O)Nc2nnc(S(=O)(=O)N3CCc4ccccc43)s2)cc1,/,i,/,15%,/,/
CCCCc1ccc(S(=O)(=O)NC(=O)C2(C)CCN2C(=O)CCc2cccs2)cc1 (stereo not given),/,i,/,35µM*,/,1%
COc1ccccc1CNC(=O)CSC1=Nc2ccccc2N=C(c2ccc(F)cc2)C1,/,i,/,11%,/,/
SMILES,Rango-impB inh,Abeta rescue,S-ASM inh,TDP-43 yeast inh,Rango dissoc inh,aSyn rescue
COc1ccc2c(CNCCc3cccs3)c(C(=O)O)n(Cc3ccccc3C)c2c1,/,i,/,21%,/,/
CCn1cc(Br)c(C(=O)Nc2ccc(F)c(Cl)c2)n1,0%,i,-4%,11µM*,19%,0%
CN(CC(=O)Nc1ccccc1Br)C(=O)c1cc2c(s1)CCCCC2,1%,i,/,18µM*,7%,2%
CSc1ccc(CCNC(=O)c2c(C)nn(-c3ccc(F)cc3)c2-n2cccc2)cc1,/,i,/,0%,/,6%
CCc1nc2ccc(C(=O)NCCc3ccc(OC)cc3OC)cc2nc1CC,/,i,/,0%,/,/
O=C(c1ccccc1)N1CCN(C(=O)N2CCOCC2)CC1,0%,i,4%,17%,8%,-8%
COCCn1c(SCc2ccc(F)cc2)nc2ccccc2c1=O,-1%,i,-7%,18µM*,3%,9%
CCS(=O)(=O)NCCc1sc2nc(-c3ccc(OC)cc3)nn2c1C,/,i,/,40%,/,/
C/C(=N/Nc1ncc(Br)cn1)c1ccc(Br)cc1,1%,i,-2%,28µM*,-4%,7%
CSc1nn(Cc2cccc(F)c2)c(N(C(C)=O)C(C)=O)c1S(=O)(=O)c1ccccc1,/,i,/,35µM*,/,/
Cc1ccc(S(=O)(=O)N2CCC(c3ccncc3)CC2)c(C)c1,/,i,/,16%,/,/
COc1ccc(S(=O)(=O)NCCc2sc(-c3cccc(F)c3)nc2C)cc1,/,i,/,25µM*,/,/
CCOc1ccccc1NC(=O)Cn1c(=O)n(CCC(=O)NCc2ccc3c(c2)OCO3)c(=O)c2ccccc21,/,i,/,4%,/,/
Clc1ccc(OCCn2cnc(Cl)c2Cl)cc1,0%,?,0%,11µM*,4%,20%
O=[N+]([O-])c1ccc(Nc2cccc(F)c2)nc1,?,i,-6%,13µM*,?,1%
O=C1C2C3C=CC(C3)C2C(=O)N1CNc1ccccc1 (stereo not given),0%,i,1%,?,-5%,-9%
CCCCn1nnnc1C(c1ccccc1)N1CCN(c2ccc(F)cc2)CC1 (stereo not given),/,i,/,28µM*,/,14%
COc1cccc(CC(=O)NCc2ccc3c(c2)CCN3C(C)=O)c1,/,i,/,20%,/,/
O=C(NCCc1csc(-c2ccccc2)n1)c1ccc(Br)o1,0%,i,-2%,22µM*,1%,6%
Cc1nc(-c2ccc(F)cc2)sc1CCNC(=O)c1ccccc1,/,i,/,18µM*,/,/
Cc1ccc(C(=O)N2CCC(c3c[nH]c4ccccc34)(c3c[nH]c4ccccc34)CC2)cc1,/,i,/,9%,/,/
CN(C)c1ccc(/C=C/c2ccnc3cc(Cl)ccc23)cc1,/,/,/,/,/,1%
COc1ccc(Cl)cc1C(=O)NCC(c1ccc(N(C)C)cc1)N1CCOCC1 (stereo not given),/,i,/,17%,/,/
Cc1cc(NC(=S)NC(=O)C2CC2)ccc1Br,0%,i,/,16µM*,-18%,-37%

# Screens (PubChem)
